Laboratory results published in the supplement of paper PMC3334620.
The full ranking holds about 33,000 sequences; the median of “E-score (-0.5 to 0.5)” is about -0.053, and the highest 2% start at about 0.37. What follows is part of a selection rich in the highest values, with near analogues and random picks from the rest.

Target: Hap1 (UniProt P0CE41)
Assay: PBM E-score (8-mer binding enrichment) (E-score (-0.5 to 0.5)); higher = stronger / more preferred TF binding
Details: protein concentration: 200 nM; construct: GST-DNA-binding domain
How it was run: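 Yeast transcription factors carrying a GST tag, as full-length proteins or DNA-binding domains, were produced by PURExpress in vitro transcription/translation. About 100-200 nM protein was applied to universal all-10-mer Agilent arrays, double-stranded by primer extension on fresh or once-stripped slides. Bound protein was detected with fluorescent anti-GST, and scans were normalised with masliner. The Universal PBM Analysis Suite gave each ungapped eight-base word, pooled with its reverse complement, an E-score, a modified Wilcoxon-Mann-Whitney statistic.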

UniProt P0CE41, sequence (P0CE41 whole entry): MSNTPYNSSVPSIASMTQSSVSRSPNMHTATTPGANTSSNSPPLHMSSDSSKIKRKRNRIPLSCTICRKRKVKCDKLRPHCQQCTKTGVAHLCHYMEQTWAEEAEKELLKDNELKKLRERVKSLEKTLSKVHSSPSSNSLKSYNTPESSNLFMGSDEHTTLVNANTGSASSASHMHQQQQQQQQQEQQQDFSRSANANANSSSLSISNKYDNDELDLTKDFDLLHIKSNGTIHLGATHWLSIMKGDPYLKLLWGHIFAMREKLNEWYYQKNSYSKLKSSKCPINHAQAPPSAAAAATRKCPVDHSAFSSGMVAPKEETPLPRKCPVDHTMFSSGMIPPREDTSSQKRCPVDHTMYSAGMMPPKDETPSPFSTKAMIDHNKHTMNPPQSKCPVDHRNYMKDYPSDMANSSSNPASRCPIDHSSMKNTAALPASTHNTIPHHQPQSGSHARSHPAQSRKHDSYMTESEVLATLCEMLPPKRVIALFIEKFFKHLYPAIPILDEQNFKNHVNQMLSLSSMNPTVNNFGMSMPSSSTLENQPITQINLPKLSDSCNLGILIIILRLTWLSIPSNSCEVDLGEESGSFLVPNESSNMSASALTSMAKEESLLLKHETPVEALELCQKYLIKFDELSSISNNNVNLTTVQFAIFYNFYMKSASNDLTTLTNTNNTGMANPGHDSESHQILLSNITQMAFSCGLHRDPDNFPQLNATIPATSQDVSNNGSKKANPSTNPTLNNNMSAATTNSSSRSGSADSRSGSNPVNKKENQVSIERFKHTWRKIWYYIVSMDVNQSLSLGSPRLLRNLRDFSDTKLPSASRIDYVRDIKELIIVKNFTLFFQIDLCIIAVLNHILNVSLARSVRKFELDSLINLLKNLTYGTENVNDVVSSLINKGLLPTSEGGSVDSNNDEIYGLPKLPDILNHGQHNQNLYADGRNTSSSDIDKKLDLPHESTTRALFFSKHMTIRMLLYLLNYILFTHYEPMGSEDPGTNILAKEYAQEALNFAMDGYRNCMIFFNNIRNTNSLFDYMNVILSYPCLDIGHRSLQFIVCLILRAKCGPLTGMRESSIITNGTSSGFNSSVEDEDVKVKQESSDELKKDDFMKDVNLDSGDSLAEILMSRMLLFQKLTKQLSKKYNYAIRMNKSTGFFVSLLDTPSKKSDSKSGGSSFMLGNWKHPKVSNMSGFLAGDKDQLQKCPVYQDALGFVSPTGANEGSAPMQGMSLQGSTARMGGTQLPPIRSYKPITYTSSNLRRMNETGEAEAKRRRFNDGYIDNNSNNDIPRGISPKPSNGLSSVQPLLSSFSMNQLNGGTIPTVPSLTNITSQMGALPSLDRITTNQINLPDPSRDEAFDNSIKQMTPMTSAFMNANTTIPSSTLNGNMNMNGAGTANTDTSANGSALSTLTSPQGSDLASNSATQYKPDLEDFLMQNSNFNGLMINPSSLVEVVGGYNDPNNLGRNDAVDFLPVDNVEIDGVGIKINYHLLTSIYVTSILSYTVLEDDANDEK

Row | Sequence | PBM E-score
1 | ACCTCCGT | 0.286
2 | CTATCCGC | 0.257
3 | ACTCCGCG | 0.371
4 | AAACAGCC | -0.0624
5 | ATCGGTCA | 0.318
6 | CCGGCCGA | 0.453
7 | CGGAGCAA | 0.394
8 | AATCCGAA | 0.366
9 | AGGAGAAG | -0.149
10 | ATAGCCTA | -0.189
11 | ACCCGGTA | 0.376
12 | CGGAAATA | 0.487
13 | TATCCGGA | 0.428
14 | AGGTATTA | 0.0089
15 | CGCATCCA | -0.0122
16 | AGTTATGG | -0.0493
17 | AGGCGCAC | -0.0853
18 | TTCGGAAA | 0.389
19 | CCCGGGTC | 0.386
20 | GAGGGCGA | 0.0665
21 | GACTCGGA | 0.405
22 | ATCGGCCC | 0.379
23 | GGAAGCCA | -0.0815
24 | ACCCGCCA | -0.0193
25 | ACCGGACA | 0.411
26 | GGGACCGA | 0.329

Row | Sequence | PBM E-score
27 | ACCGGATA | 0.359
28 | CCGATAAC | 0.447
29 | TCAAAAGA | -0.152
30 | ATAGTAGC | 0.0136
31 | CTTCGAGA | -0.234
32 | AGGTACGG | 0.0524
33 | CGAACCAG | -0.00442
34 | CATCTCCA | -0.0795
35 | AATGGTGT | -0.0527
36 | GGGGCCGA | 0.233
37 | CCATTAGG | -0.215
38 | ATGGGTCA | -0.27
39 | ACAGCGCG | 0.0018
40 | AACAGCTT | -0.106
41 | ACGGATAA | 0.282
42 | CGCCATAA | -0.0284
43 | AAGTGACA | -0.105
44 | ATGACGAG | -0.168
45 | GGCCGGGA | 0.336
46 | ACGCCCGG | 0.377
47 | CAAGCTCC | 0.00322
48 | AGGACCCG | 0.218
49 | GATTCTAC | -0.0077
50 | CGGAAAAG | 0.343
51 | GTATCGAA | -0.152
52 | ATCTAAGC | -0.0574

Row | Sequence | PBM E-score
53 | ATACCTTA | -0.0965
54 | AACCGGGG | 0.301
55 | CACGTCGG | 0.28
56 | AGGTTCGA | -0.0833
57 | AACTCCCT | -0.0179
58 | AATCCGGT | 0.418
59 | AATGGGCC | 0.0191
60 | ATTGTCCG | 0.396
61 | AGACACTC | -0.185
62 | TACTCCGA | 0.375
63 | CATCCAGG | -0.183
64 | ACCCTGTA | -0.0405
65 | GCCCGAGA | 0.391
66 | GTGGATCA | -0.21
67 | CGACCGAA | 0.378
68 | GGGATGTA | 0.124
69 | CACGATAG | -0.138
70 | AAAGGTGG | -0.156
71 | ACTGGGGA | -0.016
72 | AAATCGGT | 0.246
73 | AGATCCGG | 0.384
74 | TCCCGAGA | 0.261
75 | AACGGTAA | 0.186
76 | ATCTCCGC | 0.455
77 | ACGGGTAT | 0.0846
78 | GTGGCCAC | 0.203

Row | Sequence | PBM E-score
79 | AGGCCCGA | 0.279
80 | CGGATAAC | 0.359
81 | ATTCGCCG | 0.295
82 | ATGCCAGG | -0.127
83 | GAATGCAC | -0.00315
84 | CGGGCTTC | 0.307
85 | AGATAAGC | -0.0608
86 | GGTCTGCA | 0.0455
87 | CCAGGTTC | -0.153
88 | ACGGATAT | 0.43
89 | GAGCCGGC | 0.339
90 | GGCCCGAA | 0.384
91 | AATCGGAA | 0.364
92 | GGTACCAA | 0.0294
93 | ATATTTCA | -0.15
94 | ATACCCGC | 0.253
95 | ATATCGCG | 0.314
96 | ATATCCGC | 0.387
97 | AATCACAT | 0.0324
98 | AGCGGGCG | 0.222
99 | AACAAAGG | 0.0332
100 | ATTCCAAG | -0.177
101 | GTCCCCGA | 0.269
102 | GCCGGACC | 0.341
103 | CGGGGACG | 0.163
104 | AGCTACTG | -0.00261

Row | Sequence | PBM E-score
105 | CTGGACGA | -0.158
106 | TCCGGGAA | 0.376
107 | CTTTCCGC | 0.194
108 | CGGAAACA | 0.384
109 | GACCCCGC | 0.134
110 | ACATCTCC | 0.283
111 | AGGTCCGC | 0.33
112 | AGCGGTAA | 0.247
113 | CGTGCACC | -0.0161
114 | ATCCGCCA | 0.181
115 | GTCCGGGA | 0.38
116 | CCGATAAA | 0.461
117 | GGACTTAA | 0.443
118 | TTCCGCAA | 0.263
119 | ATATCGTC | 0.0615
120 | ATCGGCGG | 0.408
121 | CGCAGGAG | -0.0823
122 | AGTGCCAT | -0.0559
123 | GGGCCGGA | 0.355
124 | CCGATAGA | 0.405
125 | ATTACCGC | 0.274
126 | CTCCTGGA | -0.254
127 | GTGCCGGA | 0.406
128 | TAAGCCGA | 0.382
129 | AATATCGA | 0.0281
130 | ATCGGGCC | 0.324

Row | Sequence | PBM E-score
131 | AGACCGAT | 0.35
132 | ACCTCGAA | -0.135
133 | AGATGAAC | -0.115
134 | GGACCGCA | 0.186
135 | AGTCCTAT | -0.0943
136 | AGGAGATC | -0.098
137 | ATTATCGC | 0.132
138 | CCGGGCCC | 0.369
139 | CCGCACCC | 0.209
140 | AATCCCGT | 0.372
141 | CTCCGGCA | 0.371
142 | GCAGGCTA | -0.169
143 | ACAGGAAT | -0.135
144 | ATCTCTCC | -0.0103
145 | CGTCCGAC | 0.302
146 | ACTCCGAG | 0.401
147 | GGTCCTAC | -0.0458
148 | ACCGGATC | 0.296
149 | CAACACCG | 0.13
150 | GGAATCAC | 0.196
151 | CGGAGAAG | 0.378
152 | AGTGCACT | -0.0451
153 | CGGAAAAA | 0.4
154 | CAAGCCGG | 0.292
155 | CAGACCAG | 0.0149
156 | ATCGTCCA | -0.0714

Row | Sequence | PBM E-score
157 | ACGGACAC | 0.278
158 | CCGAGAAA | 0.4
159 | CTCGCAAC | -0.237
160 | TGGACTAA | -0.117
161 | ATCCGCAT | 0.289
162 | ATAACCAA | -0.182
163 | GCGGGCCC | 0.216
164 | AAGCCCGC | 0.337
165 | AATCCGCG | 0.244
166 | AAATCGGA | 0.344
167 | AAGGGGGA | -0.179
168 | GCCGAGCA | 0.236
169 | ATGTTAGA | -0.336
170 | CGGAACTC | 0.309
171 | TAGCATAA | -0.0142
172 | CTTGGTGA | -0.102
173 | CCGATTCG | 0.347
174 | GACCGAGC | 0.375
175 | AGCGGCAA | 0.0491
176 | ATTCCGGC | 0.37
177 | CATCGGGA | 0.223
178 | CCGGAAGC | 0.336
179 | GCGAGCAC | -0.187
180 | CGGCTGAC | 0.192
181 | AACCCGGC | 0.333
182 | TGCTCAAA | -0.145

Row | Sequence | PBM E-score
183 | GATCGAAA | 0.121
184 | AACTGCTT | -0.134
185 | CCGGACGG | 0.444
186 | GGGCGATA | 0.179
187 | GCCAGACC | 0.0912
188 | ATCGTCCC | 0.0149
189 | AGACGGCA | -0.0262
190 | AACACCGG | 0.409
191 | CAGAGATA | -0.182
192 | CGCTCACG | 0.118
193 | ACCCTGGC | -0.146
194 | ACCGCAGT | 0.106
195 | TACGGTGA | 0.0448
196 | ATCGGATC | 0.339
197 | ACCGGAGG | 0.399
198 | AATTCCCT | -0.106
199 | ACGGAATC | 0.28
200 | ATGCCGGC | 0.287
201 | TACCGAGA | 0.209
202 | AGTTCCGC | 0.278
203 | ATGCCTAA | -0.21
204 | ACCGAAGA | 0.207
205 | CCGAGAGC | 0.396
206 | CATAGAAG | -0.0619
207 | AATCTCCG | 0.476
208 | AACTCGGC | 0.316

Row | Sequence | PBM E-score
209 | CACCACCC | 0.106
210 | ATCCGCTA | 0.306
211 | ACGGAACG | 0.195
212 | CTATAGGC | -0.0955
213 | GCGTTGTA | -0.0982
214 | GCCGATGA | 0.373
215 | CGGACCCC | 0.233
216 | GGGCACCA | -0.0557
217 | CCTTTGGA | -0.215
218 | CTCACCGA | 0.157
219 | CCCCGAAC | 0.291
220 | CGGAATTC | 0.319
221 | TTCGTAAA | -0.199
222 | ATGCGGAG | 0.222
223 | GCCCGGGC | 0.434
224 | ATATCGGG | 0.436
225 | TATCGGGA | 0.393
226 | CTACATGA | -0.187
